Pf Dd2 growth – qHTS Primary assay for Inhibitors of Plasmodium falciparum Dd2 growth in vitro | P. falciparum Dd2 growth, SYBR Green, 72 h | Potency, µM (doses to about 28.9 µM), actives largely listed as inhibitors | hit rate 4.3% among 120,000 | AID 1347417, 2020; active = well fitted inhibition curve with a large enough effect; note: nearly all actives have a fitted effect of over 65% in size
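Infected erythrocytes (Dd2, 0.3% parasitemia, 2.5% hematocrit final) are added to compound in RPMI-1640/Albumax II medium, grown 72 h at 37C in low oxygen, then lysed with saponin/Triton-X containing SYBR Green and read by fluorescence.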
Large screens that a line does not name were inactive. Only a selection was taken, and hits are over-represented in it overall.

CC(C)(C)CC(=O)N1CCCC(C(=O)Nc2cccc(-c3ccc(F)cc3)c2)C1 (stereo unspecified)	none
COc1ccccc1N1CCN(Cc2ccc(=O)n(C)c2)CC1	none
O=C(NCCCN1CCc2ccccc2C1)C1Cn2cccc2C(=O)N1Cc1ccccc1 (stereo unspecified)	Pf Dd2 growth 0.89µM
Cc1ccc(OCC(=O)NCC2CCN(c3cnn(C)c(=O)c3)C2)cc1 (stereo unspecified)	none
CN1C(=O)C2(CCN(Cc3cncs3)C2)c2ccccc21 (stereo unspecified)	none
O=C(Cc1ccccc1F)N1CCC(c2nc3c(nnn3Cc3cccc(Cl)c3)c(=O)[nH]2)CC1	Pf Dd2 growth 10µM
CN1C(=O)CCC2(CNC(=O)CC3CCCC3)CCCC=C12 (stereo unspecified)	none
Cc1cc(=O)n(CC(=O)Nc2ccc3c(c2)OCCO3)c(-c2ccc(Cl)cc2)n1	none
O=C(CCc1ccsc1)N1CCC2(CCCN(Cc3cccnc3)C2=O)C1 (stereo unspecified)	none
COc1ccc(N2CC3CCC(C2)N3CC(F)(F)F)cn1	none
CCc1ccc2c(c1)c(=O)c(S(=O)(=O)c1ccc(Cl)cc1)cn2CC	none
CC(C)NC(=O)C[C@@H]1C[C@H]2O[C@H](CNC(=O)NCc3ccccc3)[C@@H](O)[C@H]2O1	none
COC(=O)c1ccccc1NC(=O)c1cc(CN2CCCC2)on1	none
CC(C)(C)OC(=O)N1CC(NCc2ccc(C(F)(F)F)cc2)C1	none
CN1CCC(N2CCN(C(=O)C3CCCN(S(C)(=O)=O)CCC(=O)NCC3)CC2)CC1 (stereo unspecified)	none
COc1ccccc1Cc1nc(-c2nnn3c2COC(c2ccc(C)cc2)C3)no1 (stereo unspecified)	Pf Dd2 growth 7.9µM
CCn1ccc(C(=O)N2CCC3(CCCCO3)CC2)n1	none
CC(C)C12CN3CC(C(C)C)(CN(C1)C3c1ccc(Cl)cc1)C2=O (stereo unspecified)	none
CC(C)c1ccc(C2=CC(c3cccc(Cl)c3)n3c(nc4ccccc43)N2)cc1 (stereo unspecified)	Pf Dd2 growth 11µM
CCNc1nccc(N2CCC(CC(=O)NCCCOC)CC2)n1	none
COCC(=O)N1CCC2(CC1)CC(N(C(=O)c1ccccc1)C1CC1)CCO2 (stereo unspecified)	none
CC(C)CCN1CC[C@@H]2OCC(=O)N(Cc3c[nH]c4ccccc34)[C@H]2CC1	none
CO[C@H]1C(=O)N(C(C)C)[C@H]1C1CCN(C(=O)C2CC2)CC1	none
COc1cccc(N2CC(C(=O)N3CCC(C#N)CC3)NC2=O)c1 (stereo unspecified)	none
COc1ccc(C(=O)N2CCN(Cc3cn(-c4ccccc4)nn3)CC2)cc1	none
COc1ccccc1CN1CC[C@@H]2OCC(=O)N(Cc3c[nH]c4ccccc34)[C@H]2CC1	Pf Dd2 growth 4.47µM
CCCC(=O)N1CCC2(CC1)NCCc1c2[nH]c2ccc(OC)cc12	none
CC(=O)N1CC2(CCCN(Cc3cccnc3)C2)Cc2ccccc21 (stereo unspecified)	none
CN(CC1(C)CCOCC1)C(=O)NCc1ccco1	none
CN1[C@@H](CCC(=O)NCc2cccs2)CNC(=O)[C@@H]2[C@H]1CCN2Cc1ccc(O)cc1	none
O=C(COc1ccc(Cl)cc1Cl)Nc1cccc2cccnc12	none
COC(=O)[C@H](NC(=O)[C@@H]1C[C@H](NC(=O)Nc2ccc(OC)cc2)CN1C(=O)c1cccn1C)C(C)C	none
C[S+](=O)([O-])N1CC2(CCN(Cc3ccc(Cl)cc3)CC2)Cc2ccccc21	none
O=C(c1ccoc1)N1CC(c2nnc(-c3ccncc3)o2)C2(CCOCC2)C1 (stereo unspecified)	none
COc1ccc(-c2noc(CC3CCN(C(=O)Cc4ccsc4)CC3)n2)cc1	none
Cc1ccc(NS(=O)(=O)c2ccc3[nH]c4c(c3c2)CCCCCC4)cc1	none
COc1ccc(OCC(=O)Nc2cc(-c3cccc(Cl)c3)nn2-c2ccccc2)cc1	none
COC(=O)c1ccc(CSc2nc3c([nH]c4ccccc43)c(=O)n2-c2ccc(OC)cc2)o1	none
COCC1CN(C2CCC2)CC12CCN(C(=O)CCn1cc(C)cn1)CC2 (stereo unspecified)	none
COCc1nncn1C1CCN(C(=O)c2ccc(F)cc2F)CC1	none
CCOC(=O)c1c(C)oc2nc(C)nc(NCc3ccccc3OC)c12	Pf Dd2 growth 8.91µM
Cc1ccc(-c2ncc(C(=O)N(C)Cc3nc(CC(C)C)no3)c(=O)[nH]2)cc1	none
CCOc1ccc(CN2CCC(CO)(Cc3ccccc3Cl)CC2)cc1	none
COc1ccc(CCN2C(=O)c3[nH]nc(-c4ccccc4O)c3C2c2ccc(O)c(OC)c2)cc1 (stereo unspecified)	Pf Dd2 growth 10µM
O=C(c1cnc2c(O)cccn2c1=O)N1CCC2(CC1)OCCCC2O (stereo unspecified)	none
O=C1c2c(-c3nc(-c4ccsc4)no3)nnn2CCN1Cc1cc(F)cc(F)c1	none
Cc1ccc2nc(-c3ccc(C)c(NC(=O)CSc4ccc(Cl)cc4)c3)oc2c1	none
CCOC(=O)c1nc(Nc2cccc(C)c2)c2ccccc2n1	none
COc1cccc(CNC(=O)c2ccc(CSc3nc4ccncc4n3Cc3cccc(C)c3)cc2)c1	Pf Dd2 growth 3.2µM
CCOc1cc(C)c(CN2CCCC(O)(CN(C)C)C2)cc1C(C)C (stereo unspecified)	Pf Dd2 growth 2.82µM
O=C1NCCCCCCN(C(=O)c2ccsc2)[C@H]2C[C@H](c3nc(-c4cnccn4)no3)C[C@@H]12	none
CN(C)C(=O)c1ccc2cncn2c1	none
COc1cc(Cl)c(C)cc1NC(=O)c1ccc2c(Cl)c3c(nc2c1)CCC3	none
CCOc1ccccc1NC(=O)c1c(NCc2ccc(C)o2)sc2c1CCCCC2	Pf Dd2 growth 13µM
CCCn1cc(S(=O)(=O)c2ccccc2)c(=O)c2cc(F)c(N3CCCCCC3)cc21	Pf Dd2 growth 11.2µM
Cn1cccc1CN1CCC(n2cc[nH]c2=O)CC1	none
Cc1ccc(S(=O)(=O)N2CCC(C(=O)Nc3ccc(Oc4ccccc4)cc3)CC2)cc1	none
CCCCC(=O)Nc1c(C(=O)N2CCN(c3ccccc3F)CC2)oc2ccccc12	Pf Dd2 growth 11µM
O=C(c1ccccc1)N1CCC(Oc2nccnc2N2CCOCC2)C1 (stereo unspecified)	none
c1ccc(-c2ccc(CN3CCOC[C@H](Oc4cnccn4)C3)cc2)cc1	Pf Dd2 growth 5.6µM
O=C(c1ccncc1)N1CCCC(COc2ccccc2C(=O)N2CCOCC2)C1 (stereo unspecified)	none
CC(C)C1c2nccn2CCCN1C(=O)Cn1c(=O)oc2ccccc21 (stereo unspecified)	none
COC1CCOC2(CCNCC2)C1 (stereo unspecified)	none
CCC(C)NC(=O)C(NC(=O)c1ccccc1Cl)C1CCN(C(=O)c2cccc(OC)c2)CC1 (stereo unspecified)	none
CCCC1(C2CCN(C(=O)CCCn3cncn3)CC2)NC(=O)NC1=O (stereo unspecified)	none
CN1C(=O)C(CC(=O)NC2CC2)=C2CCCCC21 (stereo unspecified)	none
O=C(Nc1ccc(-c2nnc3n2CCCC3)cc1)C1CCCCC1	none
CN(C)CC(=O)N1Cc2ccccc2CC2(CCCN(CCc3ccccc3)C2)C1 (stereo unspecified)	Pf Dd2 growth 5.01µM
N#Cc1cccc(CN2CC[C@@H]3OCC(=O)N(Cc4c[nH]c5ccccc45)[C@H]3CC2)c1	none
COc1ccc(C2C=C(c3ccccc3)Nc3nc(NC(=O)/C=C/c4ccc(Cl)cc4)nn32)cc1 (stereo unspecified)	Pf Dd2 growth 10µM

Compound activity as filed in PubChem BioAssay.
